# Counter-ions that a name gives are not always drawn.
# Assays:
# Assay in all cases: Euclidean distance of Cell Painting phenotypic profile (signed KS, 77 features) to DMSO centroid (dimensionless distance); 5 or 10 uM (library dependent); higher = stronger phenotypic change vs DMSO (phenoactivity)
# Conditions in all cases: 48 h
# [1] = test system: 786-O
# Outline: (§1)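 At 10 or 5 uM, as set by the library, and 0.1% DMSO final, compounds were applied for 48 h to five cancer lines and one healthy fibroblast line. Stained cells were imaged confocally at 20X in 9 fields per well, and Harmony extracted 77 features scored as signed Kolmogorov-Smirnov statistics against vehicle wells on the same plate. Profiles underwent plate-position correction, correlation weighting and replicate averaging at the top dose. Phenoactivity is the Euclidean distance from each such profile to the median vehicle profile.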
# [2] = test system: A549
# Outline: as §1
# [3] = test system: DU145
# Outline: as §1
# [4] = test system: FB
# Outline: as §1
# [5] = test system: HEPG2
# Outline: as §1
# [6] = test system: OVCAR4
# Outline: as §1
Structure (SMILES),Euclidean distance [1],Euclidean distance [2],Euclidean distance [3],Euclidean distance [4],Euclidean distance [5],Euclidean distance [6]
CN(C)CCOC(=O)COc1ccc(Cl)cc1 [Meclofenoxate (Centrophenoxine) HCl],0.714,0.913,1.3,0.93,1.13,1.29
CCc1c(C(=O)NCCc2ccc(N3CCCCC3)cc2)[nH]c2ccc(Cl)cc12,1.69,1.48,1.01,1.21,,1.47
NC(=O)Nc1cc(-c2cccc(F)c2)sc1C(=O)N[C@H]1CCCNC1,3.38,3.15,3.87,3.82,,4.24
CCCNC(=O)Nc1ccc(Oc2ncnc3cc(OC)c(OC)cc23)cc1Cl,0.633,0.789,0.916,2.36,,1.05
CC(C)CCNc1ncccc1C(=O)N1CCN(Cc2ccccc2)CC1,0.757,0.542,0.821,0.894,0.864,0.631
CCCCOc1c(C(=O)c2c(F)cc(C)cc2F)c[nH]c2nncc1-2,1.55,2.16,1.61,1.37,,2.1
CCCCC1OC(=O)c2ccccc21 (centres undefined) [3-n-Butylphathlide],1.36,0.948,0.834,1.38,0.575,1.15
"c1ccc(C2CN3CCSC3=N2)cc1 (single isomer, unassigned; (-)) [(-)-Tetramisole]",1.24,1.23,0.518,0.965,,2.19
Cc1ccc2c(=O)c3cccc(CC(=O)O)c3oc2c1C [DMXAA (Vadimezan)],2.33,0.921,1.14,1.4,,1.04
CN1C(=O)/C(=C2/C(=O)Nc3ccccc32)c2ccccc21 [Meisoindigo],1.94,2.33,0.82,2.24,1.8,1.35
CS(=O)(=O)c1cccc(CNc2nc(Nc3ccc4c(c3)CCC(=O)N4)ncc2C(F)(F)F)c1,3.16,2.6,3.07,3.24,,1.34
CC(C)c1cnn2c(NCc3ccccc3)cc(NCCCCCCN)nc12,0.657,0.869,0.933,0.961,,1.08
O=C(NOCC(O)CO)c1cc(Br)c(F)c(F)c1Nc1ccc(I)cc1F (centres undefined),1.97,2.76,1.78,2.89,,1.17
CC(C)[C@H](O)C(=O)N[C@@H](C)C(=O)N[C@@H]1C(=O)N(C)CCc2ccccc21,1.12,1.34,1.12,1.22,,1.03
CCN(CC)CCOC(=O)C(c1ccccc1)c1ccccc1 [Adiphenine HCl],1.67,0.625,0.633,1.43,,0.992
O=S(=O)(NCCNC/C=C/c1ccc(Br)cc1)c1cccc2cnccc12,2.02,1.32,2.19,1.3,,1.89
NC(=O)c1ncn([C@@H]2O[C@H](CO)[C@@H](O)[C@H]2O)c1N [Acadesine],1,1.3,0.856,1.35,,0.909
Nc1cccc(-c2cc3c(Oc4cccc(O)c4)ncnc3[nH]2)c1,1.73,3.48,1.62,2.71,,3.29
C[C@@H]1CN(CC(=O)Nc2ccc3c(c2)Cc2cccc(-c4cc(=O)cc(N5CCOCC5)o4)c2S3)C[C@H](C)O1,1.16,1.25,1.41,1.37,,2.14

Structure (SMILES),Euclidean distance [1],Euclidean distance [2],Euclidean distance [3],Euclidean distance [4],Euclidean distance [5],Euclidean distance [6]
CNC(=O)CN(CCN(CCN(CC(=O)[O-])CC(=O)NC)CC(=O)[O-])CC(=O)[O-].[Gd+3] [Gadodiamide],0.953,1.55,1.5,0.962,,1.1
COCCOc1ccc2c(c1)ncn2-c1ccc2cccc(N3CCC(N)CC3)c2n1,2.57,3.24,3.51,3.61,,3.88
Clc1ccc(C2(c3ccc(-c4cn[nH]c4)cc3)CCNCC2)cc1,2.95,3.29,3.8,4.67,,3.48
COc1cc(Nc2nc3ccccc3nc2NS(=O)(=O)c2ccc(NC(=O)c3ccc(C)c(OC)c3)cc2)cc(OC)c1,0.677,1.26,1.17,0.743,,1.07
CCOC(=O)Nc1ccc(NCc2ccc(F)cc2)nc1N [Flupirtine maleate],1.54,3.24,1.53,1.25,0.854,1.37
C[C@@]1(c2cc(-c3cncnc3)c(F)cc2F)CCSC(N)=N1,2.11,1.07,1.06,1.09,,0.965
COc1cc(NS(=O)(=O)c2ccc(N)cc2)nc(OC)n1 [Sulphadimethoxine],1.31,1.11,1.61,1.62,,1.44
CC(C)C[C@@H](C(=O)N[C@H](C(=O)OC1CCCC1)c1ccccc1)[C@H](O)C(=O)NO [Tosedostat (CHR2797)],0.679,1.35,0.893,1.15,,1.27
Cc1cccc(N(C)C(=S)Oc2ccc3ccccc3c2)c1 [Tolnaftate],1.29,0.815,1.01,0.908,1.96,1.36
COCC(=O)Nc1c(I)c(C(=O)NCC(O)CO)c(I)c(C(=O)N(C)CC(O)CO)c1I (centres undefined) [Iopromide],1.53,0.999,0.749,1.04,0.445,1.07
NS(=O)(=O)c1cc2c(cc1Cl)NCNS2(=O)=O [Hydrochlorothiazide],1.82,1.08,1.44,1.02,,0.927
Cc1ccc(-n2nc(C(C)(C)C)cc2NC(=O)Nc2ccc(OCCN3CCOCC3)c3ccccc23)cc1 [BIRB 796 (Doramapimod)],1.54,0.959,1.2,1.38,,1.21
O=C(Cn1ccnc1[N+](=O)[O-])NCc1ccccc1 [Benznidazole],1.16,1.1,1.58,1.03,0.581,1.14
N=c1ccn2c(n1)O[C@H]1[C@H](O)[C@@H](CO)O[C@H]12 [Cyclocytidine HCl],3.43,2.7,2.45,3.66,,4.57
C=CCc1cc(OC)c(O)c(C(=O)NCCO)c1 [Alibendol],2.26,0.655,0.743,0.938,,0.912
Cc1cc(NC(=O)Nc2ccc(N(C)C)cc2)c2cc(F)cc(F)c2n1,0.716,1.16,0.704,0.943,,0.985
CN(C)Cc1cccc(N/C(=C2\C(=O)Nc3cc(C(N)=O)ccc32)c2ccccc2)c1,1.11,1.06,1.33,2.56,,1.22
CN(C)Cc1cccc(N=C(c2ccccc2)c2c(O)[nH]c3cc(C(=O)N(C)C)ccc23)c1,0.777,0.99,1.08,3.16,,1.3
CC1=C(C(=O)OC2CCCCC2)C(c2ccc([N+](=O)[O-])cc2)C2=C(CC(C)(C)CC2=O)N1 (centres undefined),2.98,3.4,1.52,2.71,2.03,2.99

Structure (SMILES),Euclidean distance [1],Euclidean distance [2],Euclidean distance [3],Euclidean distance [4],Euclidean distance [5],Euclidean distance [6]
NCCCCCC(=O)O,0.84,1.89,2.26,1.67,,1.43
CCOC(=O)[C@H](CCc1ccccc1)N[C@H]1CCCN2CCC[C@@H](C(=O)O)N2C1=O [Cilazapril Monohydrate],1.14,1.31,0.828,1.03,,1.38
O=c1c(-c2ccc(O)cc2)coc2cc(O[C@@H]3O[C@H](CO)[C@@H](O)[C@H](O)[C@H]3O)ccc12 [Daidzin],0.57,0.784,,0.914,0.745,1.17
CC(C)C[C@H](NC(=O)[C@@H](O)[C@H](N)Cc1ccccc1)C(=O)O [Bestatin],1.08,0.773,,1.11,0.637,1.09
O=c1c(O)c(-c2ccc(O)cc2O)oc2cc(O)cc(O)c12 [Morin Hydrate],0.826,0.616,,0.68,0.312,1.06
C=CCn1c(=O)c2cnc(Nc3ccc(N4CCN(C)CC4)cc3)nc2n1-c1cccc(C(C)(C)O)n1,3.28,2.56,2.52,3.63,,3.95
COCCOC(=O)C1=C(C)NC(C)=C(C(=O)OC/C=C/c2ccccc2)C1c1cccc([N+](=O)[O-])c1 (centres undefined) [Cilnidipine],2.22,1.04,,1.29,1.61,1.46
COC(=O)C1=C(C#N)NC(C)=C(C(=O)OC(C)C)C1c1cccc([N+](=O)[O-])c1 (centres undefined) [Nilvadipine],1.2,0.818,,1.19,0.907,1.34
CCN1CCCC1CNC(=O)c1cc(S(N)(=O)=O)ccc1OC (centres undefined) [Sulpiride],0.713,1.29,,0.953,1.17,0.676
CC(C(=O)O)c1ccc(-c2ccccc2)c(F)c1 (centres undefined) [Flurbiprofen],0.962,0.696,,1.21,0.393,1.27
Oc1ncnc2[nH]ncc12 [Allopurinol],1.04,0.955,,1.01,0.506,1.21
CC(C)Oc1ccc(-c2nn([C@@H](C)c3oc4ccc(F)cc4c(=O)c3-c3cccc(F)c3)c3ncnc(N)c23)cc1F [umbralisib (TGR-1202)],1.11,1.14,,1.9,1.81,0.974
CC(=O)[C@H]1CC[C@H]2[C@@H]3CCC4=CC(=O)CC[C@]4(C)[C@H]3CC[C@]12C [Progesterone],0.734,0.774,,0.883,0.863,0.832
C=C1C(=O)O[C@@H]2/C=C(\C)CC/C=C(\C)CC[C@@H]12 [Costunolide],1.27,0.924,,1.01,1.29,0.93
CC1(C)C[C@@H]1C(=O)N/C(=C\CCCCSC[C@H](N)C(=O)O)C(=O)O [Cilastatin],0.899,0.574,,1.49,0.578,0.796
Cc1oncc1C(=O)Nc1ccc(C(F)(F)F)cc1 [Leflunomide],2.25,2.41,,2.37,1.3,2.17
Cc1c(OCC(F)(F)F)ccnc1C[S+]([O-])c1nc2ccccc2[nH]1 (centres undefined) [Lansoprazole],1.16,2.3,,0.815,1.08,0.948
O=C(c1ccccc1)c1ccc2n1CCC2C(=O)O (centres undefined) [Ketorolac tromethamine salt],0.861,0.868,,0.834,0.47,0.82

# Reference: the supplement of paper PMC10127200
